Data reported in PubChem BioAssay AID493131 (Broad Institute, 2011).
Out of some 340,000 compounds screened, about 3,300 (0.97%) were called active.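 The calls were made as follows: active = mean activation above about 17%, with every replicate also reaching it (limit read from the data, passing the limit was not always enough); inconclusive = only one of the two conditions met; inactive = the rest.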 What follows is part of a selection rich in actives, with near analogues and random picks from the rest.

molecular target: Protein FosB (Mus musculus) (UniProt P13346); assay: activators of delta FosB homodimer, primary screen, biochemical, fluorescence polarization, TAMRA-CDK5 oligo, single point (AID 493131); details: purified delta FosB, at 25 µM, active compounds read high, percent of positive-control signal above neutral wells;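 also: fluorescence polarization rise as delta FosB binds a TAMRA Cdk5 AP-1 oligo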
Sequence (P13346 whole entry, looked up): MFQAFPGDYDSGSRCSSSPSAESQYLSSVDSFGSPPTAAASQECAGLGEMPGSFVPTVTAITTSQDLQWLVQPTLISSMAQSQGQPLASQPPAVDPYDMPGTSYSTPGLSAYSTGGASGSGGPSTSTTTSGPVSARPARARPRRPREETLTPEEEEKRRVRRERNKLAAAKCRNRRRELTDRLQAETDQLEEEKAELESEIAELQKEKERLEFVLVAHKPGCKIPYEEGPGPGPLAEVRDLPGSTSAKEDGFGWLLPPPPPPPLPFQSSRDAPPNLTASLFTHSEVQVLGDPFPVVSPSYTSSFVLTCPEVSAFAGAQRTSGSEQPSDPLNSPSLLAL

Structure (SMILES)	activation
COc1ccc(CC(=O)Nc2ccc(C(=O)NC(C)(C)C)cc2)cc1	35.1% (active)
COc1ccccc1CNC(=O)c1cc(=O)c2ccccc2o1	-8.74% (inactive)
O=C(NC(=S)Nc1ccc(NC(=O)c2cccs2)cc1)c1ccc([N+](=O)[O-])cc1	-0.174% (inactive)
COc1ccc(S(=O)(=O)N2CCN(C(C)C(=O)Nc3ccc(C(C)C)cc3)CC2)cc1 (configuration not stated)	-3.44% (inactive)
CS(=O)(=O)N(CC(=O)N1CCN(Cc2ccccc2)CC1)c1ccc2c(c1)OCCO2	-2.7% (inactive)
Cc1ccc2nc(NC(=O)C3CCN(S(=O)(=O)c4ccc5c(c4)oc(=O)n5C)CC3)sc2c1	28.8% (active)
CC1(C(=O)O)CCC(C(=O)Nc2ccc(Cl)c(Cl)c2)C1(C)C (configuration not stated)	-5.56% (inactive)
COc1ccc(OC)c(-n2c(=S)[nH]c3cc(C(=O)N4CCCCC4)ccc3c2=O)c1	0.446% (inactive)
NC(=NC(=O)c1ccccc1)C1=C(O)CCC1=O	-12.8% (inactive)
CCCC1C(=O)N2C(N(C)C)=Nc3ccc(C)cc3N2C1=O (configuration not stated)	6.69% (inactive)
Cc1noc(C)c1NC(=O)Nc1cccc2c1O[C@H](CN(C)C(=O)Nc1ccccc1)[C@@H](C)CN([C@H](C)CO)C2=O	4.59% (inactive)
C=CCNC(=O)c1cc(-c2ccccc2O)on1	-2.37% (inactive)
COc1ccc(-c2cc(C(=O)n3cnc4ccccc43)c3ccccc3n2)cc1	-10% (inactive)
O=C(NCc1cccnc1)C12CC3CC(CC(C3)C1)C2	0.989% (inactive)
C#CCOCCOCCOCCNc1nc(N2CCN(C(=O)C(Cc3ccc(O)cc3)n3cc(C(N)CC(C)C)nn3)CC2)nc(N2CCN(C(=O)C(Cc3ccc(O)cc3)n3cc(C(N)C(C)CC)nn3)CC2)n1 (configuration not stated)	22.4% (active)
Cc1ccc(SCC(=O)Nc2ccc3c(c2)OCCO3)cc1	-1.62% (inactive)
O=C(COc1coc(CN2CCN(c3ccccc3)CC2)cc1=O)Nc1ccccc1F	-11.2% (inactive)
Cc1ccc2c(c1)C1CN(C)CCC1N2S(=O)(=O)c1cccc(F)c1 (configuration not stated)	1.55% (inactive)
Cc1nnc(NC(=O)C(c2ccccc2)c2ccccc2)s1	-0.437% (inactive)
CC(NS(=O)(=O)c1ccc(Cl)cc1)C(=O)Nc1ccc2c(c1)OCCO2 (configuration not stated)	1.9% (inactive)
C#CCOCCOCCOCCNc1nc(N2CCN(C(=O)[C@H](CCCCN)n3cc(CCC(=O)O)nn3)CC2)nc(N2CCN(C(=O)[C@H](CCCCN)n3cc(CC(C)O)nn3)CC2)n1 (some centres not stated)	2.6% (inactive)
CCC(=O)Nc1ccc2nc(C)n(Cc3ccccc3Cl)c(=O)c2c1	-9.12% (inactive)
COc1ccccc1NC(=O)CCC(=O)OC(C)C(=O)c1ccccc1 (configuration not stated)	-0.918% (inactive)

Structure (SMILES)	activation
Fc1ccccc1N=C1Nc2cccc3cccc1c23	3.8% (inactive)
O=C(N/N=C/c1ccco1)c1ccc(NC(=O)C2CC2)cc1	31.9% (active)
Cc1nonc1NC(=O)CSc1nc2ccccc2cc1C#N	5.77% (inactive)
C=CCC(NCc1ccco1)c1ccc(OC)cc1 (configuration not stated)	-0.535% (inactive)
CNc1nc(SC)nc(N(C#N)CC(=O)OC)n1	0.989% (inactive)
CCOc1ccc2nc(NC(=O)c3cc([N+](=O)[O-])ccc3N3CCOCC3)sc2c1	26.6% (active)
O=C(CN1C(=O)c2cccc3cccc1c23)Nc1ccccc1	28.7% (active)
CC1CCCCC1NC(=O)/C(C#N)=C/C=C/c1ccccc1[N+](=O)[O-] (configuration not stated)	-2.37% (inactive)
C/C(CC(=O)Nc1cccc(C(F)(F)F)c1)=N\NC(=O)C(=O)NCC(C)C	-12.7% (inactive)
CN(C(=O)COC(=O)c1ccc(Br)o1)c1c(N)n(Cc2ccccc2)c(=O)[nH]c1=O	5.25% (inactive)
O=C(Cn1nnc(-c2ccc3c(c2)OCO3)n1)NCc1ccco1	33.3% (active)
CCOc1ccc(S(=O)(=O)N2CCN(C(=O)c3oc4ccccc4c3C)CC2)cc1	-13.9% (inactive)
C/C(CC(=O)NCc1ccc(Cl)cc1)=N\NC(=O)COc1ccc(C)cc1Br	-6.55% (inactive)
Cc1ccc(S(=O)(=O)NCc2ccc(C(=O)NC3CCC(C)CC3)cc2)cc1 (configuration not stated)	1.88% (inactive)
O=C(NCCOc1ccccc1F)Nc1ccc(Br)cc1	-2.98% (inactive)
COc1ccc2c(c1)c1nc3n(c(=O)c1n2CC(=O)Nc1ccccc1)CCS3	2.33% (inactive)
Cc1cccc(OCC(O)CN2CCN(CCN3C(=O)c4cccc5cccc(c45)C3=O)CC2)c1C (configuration not stated)	62.2% (active)
COc1ccc(NC(=O)C2CCN(S(=O)(=O)c3ccc4[nH]c(=O)oc4c3)CC2)c(OC)c1	1.87% (inactive)
O=C(N/N=C/c1ccc(OCc2ccccc2)cc1)c1ccc(O)cc1	19.7% (active)
CCCc1nnc(SCC(=O)Nc2ccc(C(=O)OCC)cc2)o1	-7.89% (inactive)
C#CCOCCOCCOCCNc1nc(N2CCN(C(=O)C([C@@H](C)O)n3cc([C@@H](N)CCCCN)nn3)CC2)nc(N2CCN(C(=O)[C@H](CCCCN)n3cc(CN)nn3)CC2)n1 (some centres not stated)	31.3% (active)
CC(=O)c1ccc(NC(=O)C2CC(=O)Nc3nc4ccccc4n32)cc1 (configuration not stated)	19.8% (active)
CCCC(=O)N(CCN1CCOCC1)c1nc2ccc(OCC)cc2s1	1.55% (inactive)

Structure (SMILES)	activation
CCOC(=O)C1=C(O)/C(=C/c2cc(C)n(-c3ccccc3)c2C)N=C1C	-14.4% (inactive)
Cc1ccc(C)c(NC(=O)C(OC(=O)c2ccc(C)s2)c2ccccc2)c1 (configuration not stated)	23.6% (active)
O=C(Nc1ccc2ccccc2c1)/C(=C/c1cccc(Br)c1)NC(=O)c1ccco1	23% (active)
Cc1cccc(-n2nc3c(c2NC(=O)c2cc4ccccc4o2)CS(=O)(=O)C3)c1	-22.1% (inactive)
COc1cc(C(=O)NC2CCN(Cc3ccccc3)CC2)cc(Cl)c1OC(C)C	-2.75% (inactive)
COc1ccc(CCNC(=O)CSc2nc3[nH]ncc3c(=O)n2-c2cccc(C(F)(F)F)c2)cc1OC	0.114% (inactive)
C#CCOCCOCCOCCNc1nc(N2CCN(C(=O)[C@H](CCC(=O)O)n3cc(CN)nn3)CC2)nc(N2CCN(C(=O)[C@H](CCC(=O)O)n3cc(CN)nn3)CC2)n1	-0.339% (inactive)
COc1cccc(NC(=O)Cn2c3ccccc3c3nc4n(c(=O)c32)CCS4)c1	10.7% (inactive)
COc1ccccc1CNC(=O)Cn1c(=O)oc2cc(Cl)ccc21	46.6% (active)
CN(CC(=O)Nc1ccc(Cl)cc1)C(=O)c1ccc(COc2ccccc2)cc1	-1.5% (inactive)
Cc1ccc(Cn2nnc3c(=O)n(CC(=O)N4CCCCC4)cnc32)cc1	3.79% (inactive)
O=S(=O)(NCC1CN(S(=O)(=O)c2ccc3c(c2)OCCO3)C1)c1c(F)cccc1F	2.95% (inactive)
O=C(O)c1ccccc1C(=O)NC1=NN(c2ccccc2)CC1	-3.52% (inactive)
CCOc1cc(CO)ccc1OCC(=O)N1CCCCC1	-0.227% (inactive)
COc1ccc(NC(=O)CCC(=O)Nc2nnc(C3CCCCC3)s2)cc1	23.2% (active)
O=C(Cc1nc2ccccc2[nH]c1=O)c1ccc(Cl)cc1	25% (active)
Cc1nn(Cc2ccc(Cl)cc2)c(Cl)c1/C=N/NC(=O)CNc1ccccc1F	20.3% (active)
Cc1ccc2c(c1)C1CN(C)CCC1N2C(=S)Nc1ccc(OC(F)F)cc1 (configuration not stated)	-5.28% (inactive)
O=C(COc1coc(CN2CCN(c3ccccc3)CC2)cc1=O)N1CCc2ccccc21	-7.12% (inactive)
CCCCn1c(N)c(N(CCC(C)C)C(=O)c2ccc([N+](=O)[O-])o2)c(=O)[nH]c1=O	-0.599% (inactive)
COC(=O)/C(=C\Nc1ccccc1)NC(=O)c1ccc(Cl)cc1Cl	4.01% (inactive)
Cc1ccccc1-c1nc(CS(=O)(=O)CC(=O)N2CCc3ccccc3C2)c(C)o1	-5.6% (inactive)
Cc1cc(C)cc(NC(=O)C(OC(=O)c2ccc(O)cc2)c2ccccc2)c1 (configuration not stated)	6.84% (inactive)

Structure (SMILES)	activation
COc1ccc(-n2cnnc2SCC(=O)Nc2cccc([N+](=O)[O-])c2)cc1	9.7% (inactive)
Cc1ccccc1Nc1c([N+](=O)[O-])ccc2nonc12	-0.872% (inactive)
CCCCNC(=S)N/N=C1\CCCCc2ccccc21	-5.41% (inactive)
O=C(CN1CCN(S(=O)(=O)/C=C/c2ccccc2)CC1)NC(=O)NCc1ccco1	-9.92% (inactive)
CCOc1ccccc1NC(=O)Cn1ncc2ccc([N+](=O)[O-])cc21	-5.27% (inactive)
Cc1cccc2c1-c1sc(C(=O)NCCCN3CCc4ccccc4C3)cc1CO2	22.8% (active)
COC(=O)C1=C(C)N(c2ccc(C)cc2)/C(=C/c2ccc(O)cc2)C1=O	-7.3% (inactive)
O=C1c2ccncc2C(=O)N1C1CCCCC1	-3.57% (inactive)
COc1cccc(CNC(=O)Cc2csc(Nc3nc(=S)[nH]c4ccccc34)n2)c1	12.2% (inactive)
O=C(CCN1CCc2ccccc2C(O)(c2ccccc2)C1)c1ccc2c(c1)OCCO2 (configuration not stated)	1.68% (inactive)
COc1cc(-c2nnn(CC(=O)NCc3ccccc3)n2)cc(OC)c1OC	-0.135% (inactive)
O=C(Cn1nnc(-c2ccccc2)n1)NCc1ccc2c(c1)OCO2	22.6% (active)
Cc1ccc(-c2nc(CS(=O)CC(=O)N3CCN(c4ncccn4)CC3)c(C)o2)cc1 (configuration not stated)	-11.3% (inactive)
COc1ccc(C(=O)Nc2cccc(S(C)(=O)=O)c2)cc1	-0.053% (inactive)
COC(=O)c1cccnc1NC(=S)NC(C)C	-6.13% (inactive)
COC(=O)c1ccc(S(=O)(=O)N2CCc3ccccc3C2)cc1	-1.34% (inactive)
Cn1c(=O)n(C)c2cc(/C=N/NC(=O)c3cccc(Br)c3)ccc21	10.7% (inactive)
NC(=O)c1cc(S(=O)(=O)N2CCCC2)ccc1OCc1ccc(F)cc1	-1.72% (inactive)
Nc1nc(NCCCN2CCOCC2)nc(Nc2ccccc2)c1[N+](=O)[O-]	4.67% (inactive)
Cc1ccc(NC(=O)COC(=O)CCc2nc3ccccc3n2-c2ccccc2)c(C)c1	-3.49% (inactive)
C=CCn1c(Oc2ccc(C(=O)OC)cc2)nc2c1c(=O)n(C)c(=O)n2C	2.74% (inactive)
COc1ccc(C(=O)n2nc(-c3ccc(Cl)cc3)nc2N)cc1OC	30.9% (active)
CN(C)CCN(C(=O)C1CCCCC1)c1nc2cc3c(cc2s1)OCO3	7.71% (inactive)
